# Compound activity (PubChem BioAssay)
# In the library only some 3.5% were active in any assay of this set; here they are far more common.
# BoNT F protease: BoNT F light chain protease inhibition; Multiplex microsphere protease cleavage assay, flow cytometry; inhibition, % at 10 µM; 360,000 tested, 0.22% active; in the data active = inhibition above about 35%, passing the limit was not always enough; inconclusive = no clear call, values can overlap the other calls; also: plate controls were buffer without enzyme for full effect and enzyme alone for no effect
# BoNT-A LC inh2: inhibitors of Botulinum neurotoxin A light chain protease; multiplex microsphere protease substrate cleavage, flow cytometry; AID 588499; 360,000 tested, 0.17% active; inhibition, % at 10 µM; also: plate controls were buffer without enzyme for full effect and enzyme alone for no effect
# Bead autofluor: counter-screen for toxin protease inhibitors: compound fluorescence; compound autofluorescence counterscreen, microsphere flow cytometry; hits give high values; fluorescence intensity (concentration not given with the values); 360,000 tested, 3.1% active; AID 624483; in the data active = fluorescence intensity above about 16000; inconclusive = no clear call, values can overlap the other calls
# Anthrax LF prot: inhibitors of Bacillus anthracis lethal factor protease; P15917; multiplex microsphere protease cleavage assay, LF; inhibition, % at 10 µM; 360,000 tested, 0.12% active; AID 588501; also: plate controls were buffer without enzyme for full effect and enzyme alone for no effect
# Target sequence (P15917 whole entry, looked up): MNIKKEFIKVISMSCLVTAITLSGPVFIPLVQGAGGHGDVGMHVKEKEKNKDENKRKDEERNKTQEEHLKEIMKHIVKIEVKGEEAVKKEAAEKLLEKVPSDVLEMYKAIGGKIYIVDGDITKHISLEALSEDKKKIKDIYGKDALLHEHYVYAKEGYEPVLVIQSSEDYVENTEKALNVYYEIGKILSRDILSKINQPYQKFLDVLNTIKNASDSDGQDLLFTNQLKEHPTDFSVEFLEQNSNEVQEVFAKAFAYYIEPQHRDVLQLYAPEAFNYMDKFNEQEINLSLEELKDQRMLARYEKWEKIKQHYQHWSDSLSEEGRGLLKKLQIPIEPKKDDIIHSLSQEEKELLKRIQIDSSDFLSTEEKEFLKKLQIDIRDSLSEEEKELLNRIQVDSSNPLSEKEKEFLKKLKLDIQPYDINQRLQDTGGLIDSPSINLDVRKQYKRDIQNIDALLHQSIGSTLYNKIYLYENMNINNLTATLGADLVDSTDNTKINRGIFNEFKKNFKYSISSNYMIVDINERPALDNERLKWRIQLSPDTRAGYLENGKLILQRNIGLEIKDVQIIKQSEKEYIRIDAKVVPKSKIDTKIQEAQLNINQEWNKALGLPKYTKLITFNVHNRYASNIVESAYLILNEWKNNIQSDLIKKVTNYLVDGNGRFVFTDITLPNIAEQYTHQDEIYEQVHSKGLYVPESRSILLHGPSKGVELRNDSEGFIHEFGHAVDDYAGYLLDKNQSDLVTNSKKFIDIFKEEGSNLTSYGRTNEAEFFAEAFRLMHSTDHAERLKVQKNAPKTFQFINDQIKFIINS
# * hit, by the source's call; ? = inconclusive; ! = not confirmed by another sample. Rule as the data show it, unless noted: active = inhibition above about 30%; inconclusive = no clear call, values can overlap the other calls; inactive = below that.
SMILES,BoNT F protease,BoNT-A LC inh2,Bead autofluor,Anthrax LF prot
COCCNc1nc2c(c(=O)n(Cc3cccc(Cl)c3)c(=O)n2C)n1C,7,-2,5111,-2
O=C(CCC1COc2ccccc2O1)NC1CCCCC1 (stereo not drawn),2,0,23549*,0
Cc1c(C(=O)O)oc2c1C(O)CC(C)(C)C2 (stereo not drawn),-2,-1,16667*!,-2
Cc1[nH]c2ccccc2c1/C=N/Nc1ccc([N+](=O)[O-])cc1,-136,2,2996,-25
CCOC(=O)N1CCN(C(=O)c2ccc(N(Cc3ccc(C)cc3)S(C)(=O)=O)cc2)CC1,-2,-2,23851*,-3
CC(=O)Nc1ccc(S(=O)(=O)NCCC(=O)OCC(=O)NNC(=O)c2ccccc2)cc1,-12,-2,5150,-1
O=c1c(-c2nc3ccccc3s2)cccn1Cc1ccccc1,1,?,22734*,6
FC(F)(F)c1cnc(N2CCSCC2)c(Cl)c1,-17,-1,4831,-7
CC1=C(C(=O)OCC2CCCO2)C(c2cccc(C(F)(F)F)c2)C2=C(CC(c3ccco3)CC2=O)N1 (stereo not drawn),-10,-7,21820*,-4
O=C(c1cc2c(s1)CCCC2)N1CCN(Cc2ccc3c(c2)OCO3)CC1,-3,0,3181,0
CCOC(=O)C1C(=O)NC(c2ccccc2)=NC1c1ccc(Cl)cc1 (stereo not drawn),1,2,22764*,-2
CCOC(=O)/C(=C\c1cccc(O)c1)c1nc2sc(C)c(C)c2c(=O)[nH]1,1,0,2394,-1
COc1ccc(CNCC(O)(c2ccc(F)cc2)c2ccc(F)cc2)cc1OC,-14,2,3290,-2
Cc1ccc(S(=O)(=O)c2nc(NCc3ccc4c(c3)OCO4)sc2Cl)cc1,0,3,25130*,1
COc1ccc(S(=O)(=O)N(C)c2ccc(C(=O)Nc3cccnc3)cc2)cc1OC,-5,-2,6510,-2
Cc1ccc(NC(=O)COc2nc(C)cs2)cc1,-2,-1,16659*,-1
CN(C(=O)c1ccccc1-c1ncc[nH]1)C1CCCN(Cc2ccccc2F)C1 (stereo not drawn),4,2,5563,2
CC(C)Cc1nnc(NC(=O)C2CC(=O)N(c3ccc4c(c3)OCCO4)C2)s1 (stereo not drawn),9,0,3420,6
CCOC(=O)C1CCCN(C(=O)c2ccc(C(=O)c3ccccc3)cc2)C1 (stereo not drawn),0,0,?,-6
N#Cc1ccc2ccn(CC(=O)NC3CCCCC3)c2c1,0,1,16380*,-4
COC(=O)COc1ccc(S(=O)(=O)NCc2cccnc2)cc1C,10,6,17503*,1
COc1ccccc1N1CCN(C(=O)c2ccc3c(=O)n(Cc4ccc5c(c4)OCO5)c(=O)[nH]c3c2)CC1,-1,0,4165,-4
O=C(c1ccc2nc3ccc(Cl)cc3c(=O)n2c1)N1CCC2(CC1)OCCO2,2,3,19917*,1
COc1ccccc1NC(=O)c1nnn(CC(=O)Nc2cccc(SC)c2)c1N,-3,1,22055*,0
Cn1c(C(=O)NCc2cccnc2)cc2sc(Cl)cc21,3,1,20564*,2
SMILES,BoNT F protease,BoNT-A LC inh2,Bead autofluor,Anthrax LF prot
CC(c1ccccc1)N1CCn2c(nc3cc(NC(=O)c4cccs4)ccc32)C1 (stereo not drawn),-51,11,10054,-2
COC(=O)c1sc2ncccc2c1OCc1ccc(Cl)cc1,-6,-2,?,?
Cc1cc(Cl)ccc1NC(=O)Nc1c(C)n(-c2ccccc2)c(=O)n1C,-1,0,22798*,0
O=S(=O)(c1ccc(Br)s1)N1CCN(c2ncccn2)CC1,3,1,22792*,-4
COc1ccccc1NC(=O)c1ccc(-n2cccn2)nc1,-2,0,22967*,1
COc1ccccc1NC(=O)CSc1nnnn1-c1ccccc1F,10,0,3339,-8
CCOc1ccccc1NC(=O)c1ccccc1N(C)S(C)(=O)=O,-5,0,4808,0
O=c1c2c([nH]c3ccccc13)CCCCC2,-3,-2,4745,-1
CCc1nc2ccc(C(=O)N3CCN(c4ccccc4F)CC3)cc2nc1CC,-2,0,5987,-2
CC1(C)CC(=O)c2c(oc3cc(O)c(O)cc23)C1,-3,-2,17024*,-1
CC(C(=O)NC(C)(C)C)N(Cc1cccs1)C(=O)CCN1CCc2ccccc21 (stereo not drawn),-2,0,5524,0
Cc1ccc(NC(=O)COc2coc(CN3CCc4ccccc43)cc2=O)cc1Cl,-6,0,5250,-3
CS(=O)(=O)CCC(C(=O)Nc1ccc2c(c1)OCO2)N1Cc2ccccc2C1=O (stereo not drawn),-1,1,5805,-1
CCn1c(SCC(=O)NC2(C#N)CCCCC2)nc2ccccc2c1=O,-3,-5,6302,-1
CN(C)c1ccc(/C=C/C(=O)c2cccc(Br)c2)cc1,84*,40*,33462*,35*
Cc1cc2oc(=O)c3c(c2cc1OCc1nn[nH]n1)CCCC3,-5,0,4546,-4
CC(Sc1ccc(S(=O)(=O)N2CCN(C)CC2)cn1)C(=O)NC1CCCCC1 (stereo not drawn),-4,-1,3892,6
COc1cc(/C=N/NC(=O)c2cccnc2)ccc1OS(=O)(=O)c1ccc(F)cc1,-8,-3,20771*,1
CC1=C(C(=O)N2CCC3(CC2)OCCO3)C2(CCC(C)CC2)OC1=O (stereo not drawn),1,?,21647*,-1
COc1ccc(OC)c(-n2nnnc2SCC(=O)Nc2ccc3c(c2)OCCO3)c1,-3,1,5394,-3
CC(NC(=O)c1ccc2c(c1)OCO2)C1CCCO1 (stereo not drawn),1,0,22158*,0
CCn1c(COc2ccc3c(c2)CCCC3)nnc1SCC(=O)Nc1nccs1,1,0,20125*,-2
CSc1ccc(NC(=O)CC(C)=O)cc1,2,0,22536*,-2
CC1CC(C)CN(S(=O)(=O)c2ccc3c(c2)oc(=O)n3CC(=O)NCCCOC(C)C)C1 (stereo not drawn),2,1,5391,-1
CCc1ccc(NCCC(=O)c2ccc(Cl)cc2)cc1,-8,-1,7029,-5
SMILES,BoNT F protease,BoNT-A LC inh2,Bead autofluor,Anthrax LF prot
CCOC(=O)c1ccc2c(c1)N(Cc1ccccc1C)C(=O)c1ccccc1S2=O (stereo not drawn),-8,-6,22107*,-2
O=C(COc1ccc(F)cc1Br)NCc1ccccn1,2,0,3833,3
CCS(=O)(=O)Nc1ccc(C2=NN(C(=O)c3ccco3)C(c3ccc(C)cc3)C2)cc1 (stereo not drawn),-2,?,16946*,-13
Cc1ccc2c(c1C)NC(=O)C2(O)CC(=O)c1ccc2c(c1)OCO2 (stereo not drawn),0,?,16395*,-3
O=C(NCCN1C(=O)S/C(=C\c2ccc(F)cc2)C1=O)c1cccc(S(=O)(=O)N2CCOCC2)c1,0,0,3019,-2
CC1(C)N(OCc2ccccc2)C(=O)C(=O)N(OCc2ccccc2)C1(C)C,8,?,20720*,-13
Cc1cc(N2CCCC2)c(F)cc1/C=C\[N+](=O)[O-],22,62*,9071,35*
COc1ccc(Br)cc1CN1CCN(C(=O)c2ccco2)CC1,-9,-4,3819,9
Cc1ccc(-n2c(-c3ccncc3)nnc2-c2ccco2)cc1,1,1,3557,1
O=C(Nc1ccon1)c1ccc(Cl)s1,-3,?,17115*,2
Cc1ccc(S(=O)(=O)N2CCC(C(=O)NCc3ccncc3)CC2)cc1,1,2,21375*,0
